Screening data from PubChem BioAssay.
HCMV inh – blocks human cytomegalovirus replication; AID 1259415; HFF cells, HCMV-luciferase reporter, 72 h; stronger effect = lower value; activity change, negative = inhibition, % at 57.5 µM; hit rate 4.5% among 410,000; in the data active means activity change below about -60%; inconclusive means no clear call, values can overlap the other calls; inactive means above about -39%; further: on the % scale 0 is the no-effect control and ±100 the full control effect
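Luciferase read-out from HCMV-luciferase-infected HFFs (MOI 1 PFU/cell) 72 h post infection at 37C; compounds added after 16 h cell attachment; activity normalized between buffer-only basal and Salinomycin (10uM) inhibitor controls.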
Shiga inhibitor – inhibitors of Shiga toxin in Vero cells. Vero cells, Shiga toxin protein synthesis inhibition reporter. inhibition, % at 38.7 µM. hit rate 9.2% among 290,000; in the data active means inhibition mostly above about 28%, no sharp cut-off; inactive means mostly below about 43%; further: 0% is about no effect
Pf growth 48h – inhibits P. falciparum growth in the first generation, 48 h; P. falciparum luciferase growth in erythrocytes, 48 h; Potency, µM (doses to about 28.7 µM), inactives show top-dose activity change, negative = inhibition, hits mostly inhibitors; hit rate 5.9% among 310,000; further: potency means the concentration at half of the fitted maximal effect; on the % scale 0 is the no-effect control and ±100 the full control effect
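Cell-based growth assay: transgenic P. falciparum expressing firefly luciferase, cultured in red cells within RPMI 1640 containing 0.5% w/v Albumax, 24 mM bicarbonate and gentamycin. A drop in luciferase activity indicates inhibition.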
Pf growth 96h – P. falciparum growth inhibition at 96 hour, primary screen for plastid delayed-death inhibitors; hit rate 6.9% among 320,000; AID 504834; P. falciparum luciferase reporter growth, 96 h; Potency, µM (titrated, usually from 28.7 µM), for the others: at the top dose activity change, negative = inhibition, actives largely listed as inhibitors; further: potency means the concentration at half of the fitted maximal effect; on the % scale 0 is the no-effect control and ±100 the full control effect
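Readout is luminescence from an integrated firefly luciferase in P. falciparum. Red cells, 2% hematocrit and 0.05% parasitemia final, were cultured with compound through two parasite generations (96 hours) at 37 C, 5% CO2.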
Cycloheximide cs – counter-screen for Shiga toxin inhibitors: cycloheximide protein synthesis inhibition | cell reporter, cycloheximide protein synthesis inhibition counterscreen | max response, % | hit rate 12% among 300,000; in the data active means max response mostly above about 13%, no sharp cut-off; inactive means mostly below about 14%; further: read at 38.3 µM for the half of the compounds with a filed dose; 0% is about no effect
* marks the source's active call; other numbers are inactive results; u = inconclusive; x = no result given; + = active, no number; [ ] = another dose, or the depositor's remark. An excerpt weighted towards active compounds, which were near 20% of everything screened. Unless noted, the call rests on the fitted dose curve; in most records, active means well fitted inhibition curve with a large enough effect; inconclusive means small, poorly fitted or top-dose-only effect, or another doubt; inactive means no such curve, though single readings can be large or run the other way.

SMILES | HCMV inh | Shiga inhibitor | Pf growth 48h | Pf growth 96h | Cycloheximide cs
Cc1cc(C)n(-c2nnc(C)n2/N=C/c2ccccc2OCc2ccccc2Cl)n1 | u | -4 | u | -23% | -1
CCCCn1cnc2c(c(-c3ccccc3)c(-c3ccccc3)n2Cc2ccco2)c1=N | -15 | -28 | 4.1µM* | 2.3µM* | -3
Cn1nc(C(F)(F)F)c2cc(C(=O)O)sc21 | -28 | -2 | -3% | -20% | 8
FC(F)(F)c1ccc2c(c1)NCC1CCCN21 (centres undefined) | -5 | 40 | 225% | 108% | 17*
CC(C)CCNC(=O)c1sc2ccc(S(=O)(=O)N3CCCCC3)cc2c1N | 0 | 1 | 13µM* | 0% | 8
COc1ccccc1NC(=O)C(C)N1C(=O)C2CCCCC2C1=O (centres undefined) | 10 | x | 36% | 7% | x
O=C(CCCN1C(=O)/C(=C\c2ccco2)SC1=S)Nc1ccc2ccccc2c1 | -81* | -10 | u | u | -7
Cc1ccc(NC(=O)c2c(C)nc3ccccn23)cc1C | 110 | 57* | 385% | 256% | 41*
COc1ccccc1CN1C[C@@H]2C[C@@H](C3=Cc4cc(Cl)ccc4OC3)N3CCC[C@@]23C1=O | -18 | 3 | u | 13µM* | -2
O=C(Nc1ncccc1Cl)c1cccc(F)c1 | -31 | 1 | x | 27% | -5
NC(=O)C1=C[C@@H](c2ccccc2)C[C@@H](OCc2ccc(CO)cc2)O1 | -32 | 1 | 34% | 64% | -2
CC(=O)c1cccc(Nc2nc(-c3ccccc3)cs2)c1 | 48 | 107* | -11% | u | 33*
CC(C)Cn1c(-c2ccncc2)n[nH]c1=S | u | -12 | 3% | 3.7µM* | -3
Cc1ccc(S(=O)(=O)N2CCN(Cc3cc(C(C)C)ccc3O)CC2)cc1 | -18 | -8 | 10µM* | 10µM* | -2
COc1ccc(S(=O)(=O)N2CCN(C(=O)c3c(C)nn(-c4ccccc4)c3C)CC2)cc1 | 33 | x | 10µM* | 8.3µM* | x
CCOc1ccc(CCNC(=O)Cn2nc(C)n3cccc3c2=O)cc1OCC | x | -4 | -11% | 21% | 1
CC1CC(C)CN(C(C)C(=O)Nc2cc(S(=O)(=O)N3CCCCC3)ccc2Cl)C1 (centres undefined) | -9 | x | x | x | x
COc1ccc(C(=O)Nc2ccc(S(=O)(=O)N(C)c3ccccc3)cc2)cc1 | -69* | x | x | x | x
COc1ccc(-c2noc(-c3nnn(-c4ccc(C)cc4C)c3C)n2)cc1 | 10 | x | x | x | x
COc1cccc(NC(=S)/C(=C(\[O-])c2ccc(C)c([N+](=O)[O-])c2)[n+]2ccccc2)c1 | 43 | 51* | -15% | x | 39*
Cn1c(O)c(C2=c3ccccc3=NC2=O)sc1=Nc1ccc(Cl)cc1 | -67* | 7 | 22% | -5% | 7.0*
CC(C)c1ccc(NC(c2nnc(-c3ccccc3)o2)c2ccc(F)cc2Cl)cc1 (centres undefined) | -3 | x | x | x | x
COc1ccccc1/C=C1\SC(=O)N(CCC(=O)N2CCCCC2CCO)C1=O (centres undefined) | -23 | 18 | u | 9.3µM* | -7
Cc1ccccc1C(=O)Nc1nc2c(C)csc2c(=O)s1 | 4 | -13 | 25% | 0% | -2
O=[N+]([O-])c1ccc(O)c(/C=N/Nc2ccc(Cl)nn2)c1 | -101* | 21 | 0.41µM* | 0.37µM* | 11
SMILES | HCMV inh | Shiga inhibitor | Pf growth 48h | Pf growth 96h | Cycloheximide cs
CCc1ccc(CN(Cc2cn[nH]c2-c2ccc(OC)cc2)C(=O)Nc2ccc(C)c(F)c2)cc1 | -22 | x | x | x | x
CCOc1ccc(C(C)C)cc1S(=O)(=O)Nc1cccc(-c2ccc(N3CCOCC3)nn2)c1 | -5 | x | x | x | x
CCc1ccccc1NC(=O)CC(NCc1ccccc1)C(=O)O (centres undefined) | -24 | -4 | 20% | 26% | -5
S=c1[nH]nc(-c2ccc3ncccc3c2)n1-c1ccc2c(c1)OCCO2 | -5 | -3 | -26% | u | 9
COc1ccc(C2C(C(=O)c3ccc(C)o3)=C(O)C(=O)N2Cc2cccnc2)cc1OC (centres undefined) | 96 | 3 | 18% | -4% | -2
COc1ccccc1/C=C1/C(=O)N(c2ccc([N+](=O)[O-])cc2)N=C1C | -35 | 14 | u | 6% | -1
Cc1ccccc1NC(=O)c1sc2nc3c(cc2c1N)CCCC3 | 41 | x | x | x | x
O=C(O)CN(CCN(CC(=O)O)CC(=O)O)CCN(CC(=O)O)CC(=O)O | x | x | -19% | u | x
Cc1c(Cl)cccc1NC(=O)CSc1ncnc2c1sc1ccccc12 | 1 | x | x | x | x
CC(=O)Nc1ccc(C(=O)N/N=C/c2ccc(F)cc2)cc1 | -28 | -3 | 58% | u | 4
N#C/C(=C\c1c(N2CCCCC2)nc2ccccn2c1=O)S(=O)(=O)c1ccccc1 | -21 | -13 | -5% | 5.2µM* | -2
COc1ccc(-c2ocnc2C(=O)Nc2ccc(N3CCOCC3)cc2N2CCOCC2)cc1OC | 43 | -6 | 8.3µM* | 38% | -5
Cc1cc(C)n(-c2cc(C(C)(C)C)nc3c(-c4ccccc4)cnn23)n1 | 38 | 90* | 94% | -23% | 54*
COCCNC(=S)N/N=C(\C)c1ccc(OC)cc1 | -21 | -2 | -21% | -10% | -3
Cc1cccc(NC(=O)COC(=O)c2nn(-c3ccccc3C(F)(F)F)cc2O)c1C | -16 | x | x | x | x
CCC(C)N(C(=O)Cn1nnc2ccccc21)C(C(=O)Nc1ccc(F)cc1)c1cccc(OC)c1 (centres undefined) | -27 | -10 | u | 10µM* | -2
C/C(=N\NC(=S)NCc1ccccc1)c1ccccc1 | 139 | + | 21% | -3% | 28*
O=C(Nc1ccc(-c2cn3c(n2)SCC3)cc1)c1ccco1 | -16 | 65* | 62% | 110% | 40*
C[C@H]1COc2cc(N3CCC[C@@H]3CO)ccc2S(=O)(=O)N1 | 5 | x | x | x | x
CCOc1ccc(NC(=O)c2sc3nc(C)nc(N4CCOCC4)c3c2C)cc1 | -11 | 2 | -28% | -7% | -2
CC(C)(C)CNC(=O)C1(C)CCN1C(=O)c1ccccc1CCc1ccccc1 (centres undefined) | -15 | x | x | x | x
Cc1cc([N+](=O)[O-])cc(C)c1OCC(=O)N/N=C/c1ccc(OC(=O)c2ccccc2Br)cc1 | -12 | 10 | 3% | 10µM* | 0
O=C(Nc1ccccc1)c1nn(-c2ccccc2)c(=O)cc1C(F)(F)F | -4 | -2 | 31% | u | 4
CC(C)C[C@H](NC(=O)c1nc[nH]c1C(=O)NCc1ccc(CNC(=O)OC(C)(C)C)cc1)C(=O)OCc1ccccc1 | -23 | -5 | u | u | -2
Cc1nn(Cc2c(F)c(F)c(F)c(F)c2F)c(C)c1NC(=O)c1ccc(COc2ccc(Cl)cc2Cl)o1 | -81* | 4 | -9% | u | -2
Cn1c(NCc2cccs2)nc2ccccc21 | 129 | 57* | 67% | 15% | 33*
O=C1C2CCN(CC2)[C@@H]1Cc1ccc2ccccc2c1O | 32 | 40* | 0% | 0% | 33*
Cn1ncc(Cl)c1C(=O)N/N=C/c1ccccn1 | 5 | 32 | 18% | -10% | 20*
Cc1ccc(C)c(S(=O)(=O)Nc2ccc(C(=O)NCCCN(C)C)cc2)c1 | 7 | x | x | x | x
COc1ccccc1NC(=O)C(=O)NCCC1CCCCN1S(=O)(=O)c1cccs1 (centres undefined) | 3 | x | u | u | x
